39 compounds from ChEMBL document CHEMBL3988442, “University of Dundee, Small-Polar-MMV Screening Library” (2021) can be followed below.

Molecules are shown by their SMILES.

The target of one experiment is T1, Aspartate--tRNA(Asp/Asn) ligase (Mycobacterium tuberculosis (strain ATCC 25618 / H37Rv)) (UniProt P9WFW3). Note: in the data most compounds retested in dose-response had high values.
T1 sequence (whole entry): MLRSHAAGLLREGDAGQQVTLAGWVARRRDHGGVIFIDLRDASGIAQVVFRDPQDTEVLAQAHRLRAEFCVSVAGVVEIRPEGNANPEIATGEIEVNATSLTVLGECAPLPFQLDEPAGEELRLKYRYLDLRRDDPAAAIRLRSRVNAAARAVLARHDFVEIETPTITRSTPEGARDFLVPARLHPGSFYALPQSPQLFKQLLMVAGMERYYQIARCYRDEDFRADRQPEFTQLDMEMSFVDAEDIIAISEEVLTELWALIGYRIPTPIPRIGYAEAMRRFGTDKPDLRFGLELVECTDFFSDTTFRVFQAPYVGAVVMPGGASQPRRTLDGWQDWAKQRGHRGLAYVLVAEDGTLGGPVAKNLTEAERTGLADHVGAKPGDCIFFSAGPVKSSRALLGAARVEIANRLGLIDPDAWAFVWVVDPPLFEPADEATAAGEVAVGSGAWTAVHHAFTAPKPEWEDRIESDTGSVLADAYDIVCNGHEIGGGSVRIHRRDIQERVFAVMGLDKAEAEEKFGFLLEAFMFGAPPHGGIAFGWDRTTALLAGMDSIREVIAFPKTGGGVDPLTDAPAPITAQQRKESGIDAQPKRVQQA
Put plainly: Assay for Asp RNA synthetase-1 from Mycobacterium tuberculosis. The experiment is classed as functional. Further details: scale not given: direction of the effect not stated beside the values. To be noted: 30 µM.
`COCCC(=O)N1CC[C@@H](N(C)C)[C@@H]1Cc1ccccc1`: the Percent Effect was -3.16%.
As for `CC(Cn1cccn1)NC(=O)NCc1ccc(S(N)(=O)=O)cc1` (stereo not drawn), the Percent Effect is 6.49%.
As to `COc1ncccc1C(=O)N1CCN(C(=O)Cc2ccccn2)CC1`, the Percent Effect was found to be 4.26%.
Turning to `COCc1cc(NCc2cc(F)ccc2F)n2nccc2n1`, the Percent Effect stood at 7.1%.
Still for that read-out and setting: to `COc1ccc(F)cc1S(=O)(=O)NCC(c1cccn1C)N(C)C` (stereo not drawn) belongs -5.43%; to `Cc1ccc(CNC(=O)N2CCN(Cc3ccsc3)CC2)n1C`, 0.896%.
Still for that read-out and setting: as for `CCc1nc2n(n1)CC(NCC(=O)Nc1cc(C)on1)CC2` (stereo not drawn), the figure is -3.4%; as for `COc1ccc(-c2nc(CN3CCCC3Cn3cccn3)no2)cc1` (stereo not drawn), -3.19%.
Still for that read-out and setting: as for `Cc1ccoc1-c1nnc(CN2CCCC(Cn3cncn3)C2)o1` (stereo not drawn), the figure is 1.01%; as for `CN1CCN(Cc2nnc(C3CCN(CC4CC4)CC3)n2C)CC1`, -0.891%.
Turning to `O=C(C1CCCC1)N1CCN(Cc2nc(-c3ccco3)no2)CC1`, the Percent Effect is -3%.
Take `CCS(=O)(=O)N1CCC2(CC1)CC(Oc1ccccn1)CO2` (stereo not drawn): the Percent Effect was -0.51%.
As for `CCOc1cc(C(=O)N2CCCC(n3cncn3)C2)ccc1C` (stereo not drawn), the Percent Effect came out at 1.17%.
Still for that read-out and setting: to `O=C(O)c1coc(COc2cccc(F)c2)n1` belongs -2.21%; to `CCc1cc(C)c(C(=O)N2CCCC2CC(=O)c2cnn(C)c2)o1` (stereo not drawn), -2.02%; to `c1ccc(CN2CCc3nnc(CN4CCCCC4)n3CC2)nc1`, 3.71%.
Same read-out and setting: to `COC1COC2(CCN(Cc3ccccc3Cl)CC2)C1` (stereo not drawn) belongs 3.77%.
As to `O=C(NCc1ccco1)[C@@H]1CCO[C@@H]2CCN(c3ccncn3)C[C@H]21`, the Percent Effect is 1.19%.
Same read-out and setting: as for `COC(=O)CCC(=O)N1CCC2(CN(Cc3cccc(F)c3)C2)C1`, the figure is 8.76%.
Same read-out and setting: as for `O=C(Cn1ccc2ccc(Br)cc21)NCc1ccc(C(=O)O)cc1`, the figure is 14.7%; as for `O=C1COC2(CCN(Cc3ccc(F)cc3)CC2)CN1`, 0.549%; as for `CC(C)C(C(=O)N1CCCN(Cc2nccn2C)CC1)N1CCCC1` (stereo not drawn), -3.15%.
Same read-out and setting: as for `O=C(c1cccc2cccnc12)N1CCCN(c2cccnn2)CC1`, the figure is -6.72%; as for `Cc1cccc(N2CCN(C(=O)Nc3cnn(CC(N)=O)c3)CC2)c1`, -2.01%.
On to `CCOc1cc(C)ccc1NC(=O)N(C)Cc1cnn(C)c1`, for which the Percent Effect worked out at 4.37%.
Still for that read-out and setting: as for `Cc1cc2n(n1)CC(CNC1CCN(c3ccc(F)cc3)CC1)CN2` (stereo not drawn), the figure is 4.19%; as for `Cc1c(C)n(-c2ccccn2)c2nc3c(c(N)c12)CCCC3`, -3.86%.
Still for that read-out and setting: to `CNc1cc(CCNC(=O)c2cccnc2)nc(-c2ccncc2)n1` belongs -1.03%; to `O=C(CCCOc1ccccc1Cl)N1CCCC(n2cncn2)C1` (stereo not drawn), -3.9%.
With `CN(CC(=O)N(C)C1CCCCC1)C1CCc2ccccc21` (stereo not drawn), the Percent Effect amounted to 0.433%.
In the case of `Cc1cccc(N2CCN(CCNC(=O)c3ccnn3C)CC2)c1`, the Percent Effect came to 5.62%.
The same measure, in the same setting: as for `CC(NC(=O)C1=NN(C)C(=O)CC1)c1ccc(Cl)cc1Cl` (stereo not drawn), the figure is -11.1%; as for `Cc1cc(N2CCCCCC2)n2nc(C)c(C)c2n1`, 0.167%.
For the compound `O=C(Nc1cccc(CN2CCOC2=O)c1)N1CCOCC1`, the Percent Effect was 1.78%.
On the same count and under the same terms, as for `CN(Cc1cccc(Cl)c1)S(=O)(=O)N1CCOCC1`, the figure is 2.4%.
Same read-out and setting: to `CC(=O)N1CCC2(CC1)COCCN2Cc1ccc(F)cc1` belongs -4.11%; to `O=C(Cc1ccc2c(c1)CCC2)NCCNc1ncccn1`, -1.71%.
Still for that read-out and setting: as for `COc1ccc(C(=O)N2C[C@@H](C(=O)O)[C@H](c3ccccc3C)C2)c(O)c1`, the figure is 8.11%; as for `O=C1COC2(CCN(Cc3ccccn3)CC2)CN1CC1CC1`, 4.21%.

In the next experiment the target is Shiga toxin 2 (Escherichia coli O157:H7) (UniProt P09385+P09386). Put plainly: E. coli 0.157:H7 Shiga Toxin SOP - stx2 screening assay. The experiment is classed as functional. Further details: scale not given: direction of the effect not stated beside the values. The settings on record: 30 µM.
`COCCC(=O)N1CC[C@@H](N(C)C)[C@@H]1Cc1ccccc1`: the Percent Effect came out at 2.6%.
The same measure, in the same setting: as for `CC(Cn1cccn1)NC(=O)NCc1ccc(S(N)(=O)=O)cc1` (stereo not drawn), the figure is 14.9%.
The same measure, in the same setting: as for `COc1ncccc1C(=O)N1CCN(C(=O)Cc2ccccn2)CC1`, the figure is -53.3%.
In the case of `COCc1cc(NCc2cc(F)ccc2F)n2nccc2n1`, the Percent Effect was -13.4%.
As for `COc1ccc(F)cc1S(=O)(=O)NCC(c1cccn1C)N(C)C` (stereo not drawn), the Percent Effect came to 9.89%.
On the same count and under the same terms, to `Cc1ccc(CNC(=O)N2CCN(Cc3ccsc3)CC2)n1C` belongs -31.3%.
In the case of `CCc1nc2n(n1)CC(NCC(=O)Nc1cc(C)on1)CC2` (stereo not drawn), the Percent Effect was 3.33%.
Same read-out and setting: to `COc1ccc(-c2nc(CN3CCCC3Cn3cccn3)no2)cc1` (stereo not drawn) belongs -24.1%; to `Cc1ccoc1-c1nnc(CN2CCCC(Cn3cncn3)C2)o1` (stereo not drawn), -16.9%.
On to `CN1CCN(Cc2nnc(C3CCN(CC4CC4)CC3)n2C)CC1`, for which the Percent Effect turned out to be 2.65%.
On to `O=C(C1CCCC1)N1CCN(Cc2nc(-c3ccco3)no2)CC1`, for which the Percent Effect was -10.1%.
On to `CCS(=O)(=O)N1CCC2(CC1)CC(Oc1ccccn1)CO2` (stereo not drawn), for which the Percent Effect came out at 0.988%.
On the same count and under the same terms, to `CCOc1cc(C(=O)N2CCCC(n3cncn3)C2)ccc1C` (stereo not drawn) belongs 17.5%; to `O=C(O)c1coc(COc2cccc(F)c2)n1`, -2.73%; to `CCc1cc(C)c(C(=O)N2CCCC2CC(=O)c2cnn(C)c2)o1` (stereo not drawn), 19.9%.
The same measure, in the same setting: to `c1ccc(CN2CCc3nnc(CN4CCCCC4)n3CC2)nc1` belongs 1.8%; to `COC1COC2(CCN(Cc3ccccc3Cl)CC2)C1` (stereo not drawn), -11.8%.
Still for that read-out and setting: to `O=C(NCc1ccco1)[C@@H]1CCO[C@@H]2CCN(c3ccncn3)C[C@H]21` belongs -15.1%; to `COC(=O)CCC(=O)N1CCC2(CN(Cc3cccc(F)c3)C2)C1`, 2.07%; to `O=C(Cn1ccc2ccc(Br)cc21)NCc1ccc(C(=O)O)cc1`, -5.49%.
As to `O=C1COC2(CCN(Cc3ccc(F)cc3)CC2)CN1`, the Percent Effect is 11.4%.
Take `CC(C)C(C(=O)N1CCCN(Cc2nccn2C)CC1)N1CCCC1` (stereo not drawn): the Percent Effect turned out to be 27%.
On the same count and under the same terms, as for `O=C(c1cccc2cccnc12)N1CCCN(c2cccnn2)CC1`, the figure is 3.11%; as for `Cc1cccc(N2CCN(C(=O)Nc3cnn(CC(N)=O)c3)CC2)c1`, -45.6%.
Take `CCOc1cc(C)ccc1NC(=O)N(C)Cc1cnn(C)c1`: the Percent Effect came to 24%.
In the case of `Cc1cc2n(n1)CC(CNC1CCN(c3ccc(F)cc3)CC1)CN2` (stereo not drawn), the Percent Effect is -37.2%.
The same measure, in the same setting: to `Cc1c(C)n(-c2ccccn2)c2nc3c(c(N)c12)CCCC3` belongs -68.1%.
On to `CNc1cc(CCNC(=O)c2cccnc2)nc(-c2ccncc2)n1`, for which the Percent Effect is 2.08%.
As for `O=C(CCCOc1ccccc1Cl)N1CCCC(n2cncn2)C1` (stereo not drawn), the Percent Effect stood at 19.3%.
`CN(CC(=O)N(C)C1CCCCC1)C1CCc2ccccc21` (stereo not drawn): the Percent Effect was found to be 34.7%.
Still for that read-out and setting: as for `Cc1cccc(N2CCN(CCNC(=O)c3ccnn3C)CC2)c1`, the figure is -28.1%; as for `CC(NC(=O)C1=NN(C)C(=O)CC1)c1ccc(Cl)cc1Cl` (stereo not drawn), -19.3%; as for `Cc1cc(N2CCCCCC2)n2nc(C)c(C)c2n1`, 19.6%.
Same read-out and setting: to `O=C(Nc1cccc(CN2CCOC2=O)c1)N1CCOCC1` belongs -57.1%.
The same measure, in the same setting: as for `CN(Cc1cccc(Cl)c1)S(=O)(=O)N1CCOCC1`, the figure is 7.77%; as for `CC(=O)N1CCC2(CC1)COCCN2Cc1ccc(F)cc1`, -2.06%; as for `O=C(Cc1ccc2c(c1)CCC2)NCCNc1ncccn1`, 7.96%.
Turning to `COc1ccc(C(=O)N2C[C@@H](C(=O)O)[C@H](c3ccccc3C)C2)c(O)c1`, the Percent Effect turned out to be 0.95%.
With `O=C1COC2(CCN(Cc3ccccn3)CC2)CN1CC1CC1`, the Percent Effect is -7.99%.
